Laboratory results reported in the supplement of paper PMC10849652.
About 8,800 targets were measured; listed, in parts, are those with a hit and a random draw of the rest. About 0.5% of all pairs of compound and target were hits. A number with no mark means an inactive call.

Columns and labels:
Experiment in all cases: log2 fold change, soluble protein after heating vs DMSO (PISA); higher = thermal stabilisation; K562 lysate, 10 uM; active = over 0.2 and 3.5 SD of the protein, either way, in both replicates (recomputed)
[1] = compound: C1=CC=C(C=C1)[C@H](COC2=CC3=C(C=C2)NC(=O)N3)NC(=O)C4=CC=CN(C4=O)CC5=CC(=C(C=C5)F)F
Procedure, shortened: (§1)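 Quantification was by TMTpro 16plex LC-MS/MS with equalised channel sums, applied to the supernatant after 21,000xg for 90 min. Samples were crude K562 extract at 1 mg/mL protein in PBS pH 7.4 with 1 mM MgCl2, treated with 10 μM compound for 30 min, heated for 3 min across 48°C-58°C, pooled and brought to 0.5% NP-40 at 4°C. Values are log-two fold changes in thermal stability relative to solvent controls, from duplicates.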

[2] = compound: CC1=C(SC2=C1C(=N[C@H](C3=NN=C(N32)C)CC(=O)N)C4=CC=C(C=C4)Cl)C
Procedure, shortened: as §1

[3] = compound: CC1=C2C(=CC=C1)N=C(N(C2=O)C3=CC=CC=C3C)CN4C=NC5=C(N=CN=C54)N
Procedure, shortened: as §1

[4] = compound: Cc1sc2c(c1C)C(c1ccc(Cl)cc1)=N[C@@H](CC(=O)OC(C)(C)C)c1nnc(C)n1-2
Procedure, shortened: as §1

[5] = compound: c1ccc([C@@H]2C[C@H]2NC2CCNCC2)cc1
Procedure, shortened: as §1

UniProt P08236, sequence (P08236 whole entry, looked up): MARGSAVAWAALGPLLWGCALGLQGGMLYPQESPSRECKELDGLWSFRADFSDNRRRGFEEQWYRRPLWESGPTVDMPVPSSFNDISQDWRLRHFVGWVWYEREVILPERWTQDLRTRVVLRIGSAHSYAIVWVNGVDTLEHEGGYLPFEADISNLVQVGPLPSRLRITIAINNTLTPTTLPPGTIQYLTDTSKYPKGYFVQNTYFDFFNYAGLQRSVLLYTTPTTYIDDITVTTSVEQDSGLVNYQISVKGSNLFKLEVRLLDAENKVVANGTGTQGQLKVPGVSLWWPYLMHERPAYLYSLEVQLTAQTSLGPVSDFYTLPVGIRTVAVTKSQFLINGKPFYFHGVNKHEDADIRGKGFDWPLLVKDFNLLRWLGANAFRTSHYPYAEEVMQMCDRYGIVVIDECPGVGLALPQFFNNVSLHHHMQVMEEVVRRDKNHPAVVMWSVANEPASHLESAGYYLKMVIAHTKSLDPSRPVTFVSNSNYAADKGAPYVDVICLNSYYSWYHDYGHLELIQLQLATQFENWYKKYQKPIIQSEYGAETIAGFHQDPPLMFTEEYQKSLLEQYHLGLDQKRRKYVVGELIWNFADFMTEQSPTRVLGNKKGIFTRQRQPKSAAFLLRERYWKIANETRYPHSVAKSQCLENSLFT
UniProt Q9BX10, sequence (Q9BX10 whole entry, looked up): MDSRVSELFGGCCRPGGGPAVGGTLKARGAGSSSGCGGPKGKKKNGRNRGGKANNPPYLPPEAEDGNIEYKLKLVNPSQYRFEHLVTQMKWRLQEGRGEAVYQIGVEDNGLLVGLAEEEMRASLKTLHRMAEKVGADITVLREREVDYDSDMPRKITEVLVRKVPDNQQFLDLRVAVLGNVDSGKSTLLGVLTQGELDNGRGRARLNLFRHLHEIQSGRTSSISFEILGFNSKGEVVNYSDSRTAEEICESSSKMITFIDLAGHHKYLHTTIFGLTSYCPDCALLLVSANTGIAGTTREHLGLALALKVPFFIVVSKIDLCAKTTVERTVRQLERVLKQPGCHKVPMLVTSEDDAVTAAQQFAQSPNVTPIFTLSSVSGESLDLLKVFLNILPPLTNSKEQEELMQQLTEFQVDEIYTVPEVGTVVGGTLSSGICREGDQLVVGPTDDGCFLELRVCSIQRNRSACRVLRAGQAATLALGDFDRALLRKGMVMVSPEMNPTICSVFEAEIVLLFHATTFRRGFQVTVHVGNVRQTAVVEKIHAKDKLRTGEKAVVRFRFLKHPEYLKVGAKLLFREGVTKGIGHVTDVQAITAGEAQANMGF
UniProt Q14103, sequence (Q14103 whole entry, looked up): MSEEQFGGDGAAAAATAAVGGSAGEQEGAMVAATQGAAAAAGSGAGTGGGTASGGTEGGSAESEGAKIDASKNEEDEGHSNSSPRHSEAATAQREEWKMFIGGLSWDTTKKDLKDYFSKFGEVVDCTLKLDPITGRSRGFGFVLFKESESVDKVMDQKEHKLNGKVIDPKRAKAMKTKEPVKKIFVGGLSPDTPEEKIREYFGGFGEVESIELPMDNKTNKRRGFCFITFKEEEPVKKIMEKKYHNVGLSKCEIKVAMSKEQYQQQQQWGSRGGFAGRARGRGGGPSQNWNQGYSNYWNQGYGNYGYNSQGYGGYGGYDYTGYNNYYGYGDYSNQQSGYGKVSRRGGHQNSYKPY
UniProt P52789, sequence (P52789 whole entry, looked up): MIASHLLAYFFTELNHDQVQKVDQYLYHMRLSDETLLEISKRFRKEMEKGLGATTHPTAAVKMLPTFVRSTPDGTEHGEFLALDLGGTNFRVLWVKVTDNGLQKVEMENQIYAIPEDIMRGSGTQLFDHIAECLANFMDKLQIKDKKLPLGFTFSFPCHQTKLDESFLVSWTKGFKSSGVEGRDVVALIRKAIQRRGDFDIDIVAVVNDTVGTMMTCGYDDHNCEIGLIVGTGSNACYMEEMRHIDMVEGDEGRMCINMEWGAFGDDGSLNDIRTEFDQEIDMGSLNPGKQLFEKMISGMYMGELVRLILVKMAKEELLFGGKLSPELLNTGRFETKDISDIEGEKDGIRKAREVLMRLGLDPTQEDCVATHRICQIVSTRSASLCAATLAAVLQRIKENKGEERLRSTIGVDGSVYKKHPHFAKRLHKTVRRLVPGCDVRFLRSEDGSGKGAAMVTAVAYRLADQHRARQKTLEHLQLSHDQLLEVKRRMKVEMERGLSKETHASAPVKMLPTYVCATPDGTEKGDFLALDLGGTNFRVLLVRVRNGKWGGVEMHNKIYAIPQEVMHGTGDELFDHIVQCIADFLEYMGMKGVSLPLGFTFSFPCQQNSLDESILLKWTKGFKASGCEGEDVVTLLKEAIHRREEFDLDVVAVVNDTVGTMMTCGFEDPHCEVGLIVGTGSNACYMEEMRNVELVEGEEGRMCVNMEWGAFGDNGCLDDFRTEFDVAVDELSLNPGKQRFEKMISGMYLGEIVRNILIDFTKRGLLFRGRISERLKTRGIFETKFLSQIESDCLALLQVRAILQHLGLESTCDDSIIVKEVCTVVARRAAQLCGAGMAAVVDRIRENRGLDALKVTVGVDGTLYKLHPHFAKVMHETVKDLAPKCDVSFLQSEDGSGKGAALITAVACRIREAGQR
UniProt P49448, sequence (P49448 whole entry, looked up): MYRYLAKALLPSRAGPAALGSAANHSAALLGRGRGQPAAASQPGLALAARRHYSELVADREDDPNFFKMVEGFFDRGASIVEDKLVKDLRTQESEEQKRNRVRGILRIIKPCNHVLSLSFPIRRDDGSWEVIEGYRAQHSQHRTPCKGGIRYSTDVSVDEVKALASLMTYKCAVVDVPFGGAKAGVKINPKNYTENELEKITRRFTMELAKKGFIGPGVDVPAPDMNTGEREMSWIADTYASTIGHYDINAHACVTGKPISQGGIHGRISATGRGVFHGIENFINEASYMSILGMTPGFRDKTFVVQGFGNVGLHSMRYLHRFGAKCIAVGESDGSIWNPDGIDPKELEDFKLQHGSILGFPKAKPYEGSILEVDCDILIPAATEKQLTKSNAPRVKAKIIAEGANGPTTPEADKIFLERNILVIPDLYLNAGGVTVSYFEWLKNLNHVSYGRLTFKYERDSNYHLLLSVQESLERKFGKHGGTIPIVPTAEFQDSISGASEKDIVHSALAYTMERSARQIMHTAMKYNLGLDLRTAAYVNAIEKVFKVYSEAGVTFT
UniProt Q7Z5Y7, sequence (Q7Z5Y7 whole entry, looked up): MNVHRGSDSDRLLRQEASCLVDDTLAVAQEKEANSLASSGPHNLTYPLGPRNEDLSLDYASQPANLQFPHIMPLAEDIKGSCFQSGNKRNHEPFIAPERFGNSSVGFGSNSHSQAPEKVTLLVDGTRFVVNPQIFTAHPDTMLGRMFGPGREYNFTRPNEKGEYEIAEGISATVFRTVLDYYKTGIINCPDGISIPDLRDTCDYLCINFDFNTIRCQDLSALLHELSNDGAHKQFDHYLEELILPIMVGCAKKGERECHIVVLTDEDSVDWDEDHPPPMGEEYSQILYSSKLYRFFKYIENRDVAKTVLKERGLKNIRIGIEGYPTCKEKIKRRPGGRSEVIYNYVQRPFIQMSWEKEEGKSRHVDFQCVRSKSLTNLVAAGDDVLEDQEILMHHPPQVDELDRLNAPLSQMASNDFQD
UniProt Q9Y5Q9, sequence (Q9Y5Q9 whole entry, looked up): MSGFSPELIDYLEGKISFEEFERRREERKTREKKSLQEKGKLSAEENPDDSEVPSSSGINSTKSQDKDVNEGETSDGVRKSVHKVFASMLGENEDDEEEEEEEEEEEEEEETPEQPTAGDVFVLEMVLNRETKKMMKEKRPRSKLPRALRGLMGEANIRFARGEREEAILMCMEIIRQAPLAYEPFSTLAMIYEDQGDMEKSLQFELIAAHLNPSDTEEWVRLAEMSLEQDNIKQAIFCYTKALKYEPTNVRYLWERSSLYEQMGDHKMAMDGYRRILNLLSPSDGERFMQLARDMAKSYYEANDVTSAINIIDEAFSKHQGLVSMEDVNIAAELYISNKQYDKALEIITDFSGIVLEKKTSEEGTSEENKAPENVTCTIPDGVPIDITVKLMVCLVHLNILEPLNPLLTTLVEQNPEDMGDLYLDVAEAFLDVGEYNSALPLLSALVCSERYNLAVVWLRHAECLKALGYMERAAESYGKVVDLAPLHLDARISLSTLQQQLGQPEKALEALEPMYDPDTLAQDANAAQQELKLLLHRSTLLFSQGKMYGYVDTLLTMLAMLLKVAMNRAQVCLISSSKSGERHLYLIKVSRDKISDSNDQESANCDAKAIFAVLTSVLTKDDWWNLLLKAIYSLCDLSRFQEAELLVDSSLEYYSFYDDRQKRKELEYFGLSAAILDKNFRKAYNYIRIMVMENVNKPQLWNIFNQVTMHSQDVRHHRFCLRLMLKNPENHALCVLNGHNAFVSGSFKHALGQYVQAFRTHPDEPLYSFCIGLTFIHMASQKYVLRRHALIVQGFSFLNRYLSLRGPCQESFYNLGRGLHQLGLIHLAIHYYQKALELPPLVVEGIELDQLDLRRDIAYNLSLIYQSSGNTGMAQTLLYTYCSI
UniProt P13598, sequence (P13598 whole entry, looked up): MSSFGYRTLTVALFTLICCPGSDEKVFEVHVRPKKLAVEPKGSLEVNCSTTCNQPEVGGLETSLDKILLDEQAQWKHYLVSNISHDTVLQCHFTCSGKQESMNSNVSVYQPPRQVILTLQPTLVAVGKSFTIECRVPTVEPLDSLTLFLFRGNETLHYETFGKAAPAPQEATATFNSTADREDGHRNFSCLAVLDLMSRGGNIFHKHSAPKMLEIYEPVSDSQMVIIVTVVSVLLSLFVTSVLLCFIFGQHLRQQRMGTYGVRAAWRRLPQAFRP
UniProt Q16836, sequence (Q16836 whole entry, looked up): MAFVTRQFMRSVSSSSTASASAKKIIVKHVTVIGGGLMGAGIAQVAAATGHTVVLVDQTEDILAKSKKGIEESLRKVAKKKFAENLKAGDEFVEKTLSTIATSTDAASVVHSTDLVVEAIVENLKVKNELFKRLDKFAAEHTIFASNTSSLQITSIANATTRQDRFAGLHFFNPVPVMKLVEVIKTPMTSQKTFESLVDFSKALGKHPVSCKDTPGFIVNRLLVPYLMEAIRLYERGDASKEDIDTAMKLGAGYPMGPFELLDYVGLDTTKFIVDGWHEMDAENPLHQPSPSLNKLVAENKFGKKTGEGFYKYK

Row | Target | log2 fold change [1] | log2 fold change [2] | log2 fold change [3] | log2 fold change [4] | log2 fold change [5]
1 | HMGA1 (UniProt P17096) | 0.009 | 0.024 | 0.011 | -0.031 | -0.135
2 | ICAM2 (UniProt P13598) | 0.03 | -0.025 | -0.006 | -0.022 | 0.084
3 | IGF2BP2 (UniProt Q9Y6M1) | -0.041 | -0.004 | 0.012 | 0.022 | 0.008
4 | ILKAP (UniProt Q9H0C8) | -0.004 | -0.004 | -0.013 | 0.013 | 0.009
5 | IMPDH2 (UniProt P12268) | 0 | -0.014 | -0.007 | 0.045 | 0.017
6 | HNRNPD isoform 2 (UniProt Q14103) | 0.059 | -0.015 | -0.01 | 0.018 | 0.125
7 | HDAC3 (UniProt O15379) | -0.035 | 0.009 | 0.006 | 0.044 | 0.014
8 | HNRNPH2 (UniProt P55795) | 0.036 | -0.007 | 0 | 0.105 | -0.011
9 | IMPACT (UniProt Q9P2X3) | 0.093 | -0.07 | -0.18 | -0.067 | -0.13
10 | GTF3C3 (UniProt Q9Y5Q9) | -0.018 | -0.019 | 0.03 | -0.052 | 0.032
11 | INPPL1 (UniProt O15357) | 0.014 | 0.029 | -0.021 | 0.012 | 0.021
12 | HNRNPM (UniProt M0QZM1) | -0.093 | -0.092 | -0.01 | 0.152 | 
13 | INF2 (UniProt Q27J81) | 0.016 | 0.017 | 0.015 | -0.014 | -0.06
14 | GOLGA6B (UniProt A6NDN3) | -0.041 | 0.006 | 0.009 | -0.123 | 0.012
15 | GUSB (UniProt P08236) | 0.035 | 0.022 | 0.016 | -0.051 | -0.313
16 | KCTD20 (UniProt Q7Z5Y7) | -0.031 | -0.011 | 0.097 | -0.009 | 0.078
17 | GPR108 (UniProt Q9NPR9) | 0.059 | -0.053 | 0.005 | -0.066 | 0.014
18 | GNL3 (UniProt Q9BVP2) | 0.018 | 0.087 | 0.006 | -0.023 | 0.041
19 | HELQ (UniProt Q8TDG4) | 0.033 | 0.028 | 0.005 | -0.004 | -0.074
20 | HS1BP3 (UniProt Q53T59) | 0.018 | -0.03 | -0.073 | 0.004 | -0.053
21 | INTS1 (UniProt Q8N201) | -0.017 | 0.065 | -0.045 | 0.019 | 0.004
22 | GSTCD (UniProt Q8NEC7) | -0.048 | -0.048 | -0.076 | -0.055 | 0.007
23 | HK2 (UniProt P52789) | -0.021 | -0.016 | 0.043 | 0.019 | 0.063
24 | ILK (UniProt Q13418) | -0.009 | -0.019 | 0.004 | 0.027 | -0.002
25 | GSTM4 (UniProt Q03013) | -0.04 | -0.053 | 0.03 | 0.09 | -0.016
26 | KHDRBS1 (UniProt Q07666) | -0.04 | 0.027 | 0 | 0.058 | 0.045
27 | HDAC2 (UniProt Q92769) | 0.004 | 0.002 | -0.017 | 0.02 | -0.004

Row | Target | log2 fold change [1] | log2 fold change [2] | log2 fold change [3] | log2 fold change [4] | log2 fold change [5]
28 | HNRNPAB isoform 3 (UniProt Q99729) | -0.015 | 0.023 | -0.025 | 0.01 | -0.069
29 | IMMT (UniProt C9J406) | -0.055 | 0.041 | 0.049 | 0.077 | -0.056
30 | INTS8 (UniProt Q75QN2) | 0.021 | -0.085 | -0.002 | 0.023 | 0.081
31 | HMGN5 (UniProt Q5JSK9) | -0.067 | 0.015 |  |  | 
32 | HNRNPL, A0A3B3ITJ4 | -0.063 | -0.011 |  |  | 
33 | GLUD2 (UniProt P49448) | -0.001 | 0.031 | 0.265 | 0.019 | 0.022
34 | HDAC1 (UniProt Q13547) | -0.04 | 0.02 | 0.001 | -0.025 | -0.015
35 | GMPS (UniProt P49915) | -0.014 | -0.001 | 0.02 | 0.019 | 0.088
36 | INTS7 (UniProt Q9NVH2) | -0.06 | 0.007 | 0.016 | 0.009 | -0.001
37 | GTPBP2 (UniProt Q9BX10) | 0.019 | 0.021 | 0.025 | 0.049 | 0.034
38 | IL18R1 (UniProt Q13478) | -0.612 (active) | -0.103 | 0.119 | -0.094 | 0.052
39 | IRAK1 (UniProt P51617) | -0.146 | -0.028 | -0.001 | 0.004 | 0.026
40 | HIST2H2BC (UniProt Q6DN03) | -0.03 | 0.065 | 0.014 | 0.003 | 0.165
41 | KIAA0930 isoform 2 (UniProt Q6ICG6) | 0.3 | -0.034 | -0.051 | 0.07 | 0.031
42 | GYPA (UniProt P02724) | 0.071 | -0.055 | -0.002 | 0.138 | 0.236
43 | GRB10 (UniProt Q13322) | 0.03 | 0.022 | 0.024 | 0.045 | -0.078
44 | HNRNPUL1 (UniProt Q9BUJ2) | 0.043 | -0.022 | -0.028 | -0.003 | -0.006
45 | GMIP (UniProt Q9P107) | 0.023 | -0.04 | -0.04 | -0.018 | 0.054
46 | KCT2 (UniProt Q8NC54) | 0.069 | -0.008 | -0.05 | -0.033 | -0.173
47 | KEAP1 (UniProt Q14145) | 0.029 | 0.016 | 0.014 | -0.018 | -0.02
48 | HADH isoform 2 (UniProt Q16836) | 0.012 | 0.004 | -0.047 | 0.013 | 0.086
49 | HMGN5 (UniProt P82970) | 0.033 | 0.05 | -0.008 | -0.026 | 0.083
50 | HLCS (UniProt P50747) | -0.027 | 0.027 | 0.011 | -0.006 | 0.038
51 | HTT (UniProt P42858) | 0.039 | -0.088 | 0.064 | 0.066 | -0.054
52 | INTS5 (UniProt Q6P9B9) | -0.086 | -0.034 | -0.019 | 0.015 | 0.127
53 | GSTP1 (UniProt P09211) | -0.018 | 0.004 | -0.003 | -0.017 | 0.035
54 | HSPA8 (UniProt P11142) | 0.002 | -0.014 | -0.004 | -0.004 | 0.006
